This is one part of a sample in which hits are shown more often than they occur.
Sfp PPTase inh: inhibitors of Bacillus subtilis Sfp phosphopantetheinyl transferase | Biochemical Sfp PPTase activity, qHTS | hit rate 3.5% among 310,000 | Q9F4F7 | Potency, µM, inactives show largest response in the series, negative = inhibition, actives largely listed as inhibitors | AID 1490;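 further: the enzyme is Sfp with the accession as filed and its product quenches rhodamine fluorescence; 0% = enzyme reaction without inhibitor and -100% = no enzyme wells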
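Fluorescence-quenching assay: 15 nM Sfp-PPTase preincubated 15 min at room temperature with compound, then 5 uM rhodamine-CoA and 12.5 uM BHQ-2-labelled YbbR peptide added. Fluorescence (ex 525/em 598 nm) read at start and after 30 min; difference gives rate.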
GRP78 ERSR act: induces the endoplasmic reticulum stress response in human glioma cells; U87-MG GRP78 promoter luciferase reporter, 16 h; Potency, µM, inactives show top-dose activation, actives largely listed as activators; hit rate 0.02% among 420,000; AID 602332; further: series mostly up to about 76 µM; % of control where 0% means no effect; nearly all actives have a fitted effect of over 35% in size
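Stably transfected U87-MG glioma cells carrying a GRP78-based luciferase sensor; 16 h compound incubation. Luminescence end-point read 10 min after Bright-Glo addition at room temperature.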
VDR inh: inhibitors of human vitamin D receptor; P11473; VDR-SRC2-3 peptide fluorescence polarization, 2 h; Potency, µM, without a hit: max response, negative = inhibition, most hits filed as inhibitors; hit rate 0.93% among 400,000; AID 504847; further: on the % scale 0 is the no-effect control and ±100 the full control effect
Target sequence (P11473 whole entry, looked up): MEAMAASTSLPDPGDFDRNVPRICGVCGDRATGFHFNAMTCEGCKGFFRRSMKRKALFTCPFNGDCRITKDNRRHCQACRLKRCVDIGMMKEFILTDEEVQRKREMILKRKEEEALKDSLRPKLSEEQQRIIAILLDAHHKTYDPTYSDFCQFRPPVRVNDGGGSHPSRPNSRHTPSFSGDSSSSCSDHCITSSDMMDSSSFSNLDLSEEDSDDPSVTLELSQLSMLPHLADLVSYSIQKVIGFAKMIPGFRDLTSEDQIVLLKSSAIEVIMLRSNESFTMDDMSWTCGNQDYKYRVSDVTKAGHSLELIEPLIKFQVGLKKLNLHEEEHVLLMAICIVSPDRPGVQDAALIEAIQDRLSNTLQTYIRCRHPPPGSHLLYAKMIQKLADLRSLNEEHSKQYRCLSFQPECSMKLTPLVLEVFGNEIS
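Reagent solutions, kept cold and dark, are dispensed first; compounds are then pinned in at 23 nl, plates briefly spun, and incubated 2 h at ambient temperature. Inhibition of VDR–SRC2-3 peptide binding is read by fluorescence polarization.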
G9a block: inhibitors of human histone lysine methyltransferase G9a. Q96KQ7. G9a H3K9 monomethylation, AlphaScreen, 2 h. Potency, µM (series often up to 102 µM), for the others: top-dose activity, negative = inhibition, most hits filed as inhibitors. hit rate 8.8% among 350,000. AID 504332; further: on the % scale 0 is the no-effect control and ±100 the full control effect; nearly all actives have a fitted effect of over 75% in size
Target sequence (Q96KQ7 913-1193 limits assumed): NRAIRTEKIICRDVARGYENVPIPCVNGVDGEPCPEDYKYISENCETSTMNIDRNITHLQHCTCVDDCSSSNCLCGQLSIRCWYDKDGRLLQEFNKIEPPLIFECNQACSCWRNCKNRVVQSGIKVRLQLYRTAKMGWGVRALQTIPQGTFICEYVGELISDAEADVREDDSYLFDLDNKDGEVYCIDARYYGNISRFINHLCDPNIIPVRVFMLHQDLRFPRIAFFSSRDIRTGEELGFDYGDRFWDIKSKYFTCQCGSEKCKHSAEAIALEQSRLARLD
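Signal arises when biotinylated H3K9 peptide, once monomethylated, bridges streptavidin donor and antibody-captured acceptor beads. Enzyme at 20 nM was preincubated 15 min with test compounds; peptide 500 nM and SAM 20 uM then reacted for 2 h.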
12-LOX inh: ALOX12 (human) lipoxygenase inhibition | P18054 | purified 12hLO, xylenol orange hydroperoxide absorbance | Potency, µM (highest dose often 108 µM), inactives show at the highest dose activity change, negative = inhibition, usual class: inhibitors | hit rate 1.1% among 580,000; further: on the % scale 0 is the no-effect control and ±100 the full control effect
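Purified human 12hLO (150 nM final) in 25 mM Hepes, 0.01% Triton X-100, pH 7.0 was preincubated 15 min at room temperature with compound. Then 40 uM arachidonic acid was added, 30 min. Hydroperoxide was read by Fe-XO absorbance ratio 573/405 nm.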
Numbers without * were called inactive; i = inactive; ? = inconclusive; nt = not tested or not shown; [ ] = remark or other dose. The call rests on the fitted dose curve; in most records, active means well fitted curve in the direction sought with a large enough effect; inconclusive means small, poorly fitted or top-dose-only effect, or another doubt; inactive means no such curve, though single readings can be large; an effect the other way counts as inactive or inconclusive. Potency means the concentration at half of the fitted maximal effect.

SMILES	Sfp PPTase inh	GRP78 ERSR act	VDR inh	G9a block	12-LOX inh
O=C(CSC1=NCCS1)NCc1ccco1	13%	-2%	20µM*	12%[12.7 µM]	0%
COc1ccc(CC(=O)Nc2cc(S(=O)(=O)N3CCOCC3)ccc2N2CCCC2)cc1	nt	-6%	nt	nt	7%
O=C(NCC1Cn2cccc2C(=O)N1Cc1cccnc1)c1n[nH]c(=O)c2ccccc12 (stereo not given)	nt	nt	nt	nt	82%
Cc1ccc(-c2ccc(CCC(=O)O)n2-c2cccc(C(=O)O)c2)cc1	-20%	-6%	-17%	45µM*	0%
CCc1ccc(CNc2ccc3c(c2)ncn3C(C)(C)C)cc1	0%	5%	12%	50µM*	0%
Brc1ccc2ncnc(NCc3ccco3)c2c1	13%	-5%	6%	-34%	-19%
COc1ccc(NC(=O)c2nn(C)c(=O)c3ccccc23)cc1OC1CCCC1	nt	nt	nt	nt	-5%
O=C(Cc1ccccc1F)NC1CC2CC1C1CCCC21 (stereo not given)	nt	nt	nt	nt	0%
COc1cc(NS(=O)(=O)c2ccc3oc(=O)c4ncn(C)c4c3c2)cc(OC)c1	nt	5%	2%	-11%[59 µM]	-21%
Cc1cccc(NC(=O)C2(C#N)C(c3ccccc3)C2(C)C(=O)c2ccc(Cl)cc2)c1 (stereo not given)	nt	nt	nt	nt	-1%
O=C(CSc1nn(-c2ccccc2)c(=S)s1)NC(=O)NCc1ccco1	-11%	-4%	24%	14µM*	-15%
Cc1nc2nc(CCNS(=O)(=O)c3ccc(Cl)cc3)cn2nc1C	16%	4%	89µM*	8%[59 µM]	11%
CCOC(=O)COn1c(=O)c(=O)n(O)c2ccccc21	-7%	1%	8%	45µM*	?
Cc1ccc(N(Cc2cc3ccccc3[nH]c2=O)C(=O)c2ccco2)c(C)c1	-9%	-3%	14%	-9%[12.7 µM]	5%
CCCCn1nc(C(=O)NC(C)c2ccc3c(c2)OCCO3)c2ccccc2c1=O (stereo not given)	nt	nt	nt	nt	-10%
COC(=O)CCOc1ccc(S(=O)(=O)Nc2ccc(C)cc2F)cc1	nt	nt	nt	nt	-2%
COc1ccc(NC(=O)CN(C)CC(=O)N2CCCCCC2)cc1	nt	0%	0%	56µM*	-5%
CCOC(=O)/C(C#N)=C/c1c(Oc2cc(C)cc(C)c2)nc2ccccn2c1=O	-14%	-3%	-8%	-42%[59 µM]	5%
CCOc1ccccc1NC(=O)CCc1ccc(-c2ccc(C)c(C)c2)o1	nt	nt	nt	nt	-63%
CCOC(=O)C1=C(CC)OC(N)=C(C#N)C1c1ccc(OC)cc1OC (stereo not given)	11%	-1%	-4%	-12%[59 µM]	-7%
CC(C)C[C@@H](CN1CCCC1CN1C(=S)NC[C@@H]1Cc1ccccc1)N1C[C@H](Cc2ccccc2)N(CC2CCCCCC2)C1=S (stereo not given in full)	nt	nt	nt	nt	35µM*
CO[C@H]1C([C@@]2(C)O[C@@H]2CC=C(C)C)[C@]2(CC[C@H]1OC(=O)/C=C/C=C/C=C/C=C/C(=O)O)CO2 (stereo not given in full)	40µM*	-4%	35µM*	22µM*	nt
O=C(NCc1ccccn1)c1cccc2ccccc12	nt	nt	nt	nt	65%
O=C(NCCCSc1ccccc1)c1cc(Cl)ccc1O	-21%	-3%	-2%	35µM*	?
CCc1c(C)sc(NC(=O)c2cc(C3CC3)on2)c1C#N	0%	2%	-11%	45µM*	-17%
SMILES	Sfp PPTase inh	GRP78 ERSR act	VDR inh	G9a block	12-LOX inh
CC(=O)c1cn(CC(=O)N2CCC(C(=O)O)CC2)c2ccccc12	nt	nt	nt	nt	6%
O=C1SC(c2ccccc2)=N/C1=C/c1ccco1	-4%	-2%	21%	50µM*	?
Cc1cc(C)c2sc(N(CCCN(C)C)C(=O)CN3C(=O)c4ccccc4C3=O)nc2c1	-13%	-6%	2%	50µM*	60%
CC(C)c1ccccc1OCC(=O)Nc1cc(S(=O)(=O)N2CCOCC2)ccc1N1CCCC1	nt	-3%	17%	28µM*	-14%
O=[N+]([O-])c1ccc(N/N=C2\CC3CC=CC23)cc1 (stereo not given)	-6%	3%	24%	45µM*	?
O=C(CSc1nc2ncc(Cl)cc2[nH]1)c1c[nH]c2ccccc12	2%	-2%	-13%	nt	-23%
O=C(NCC12CC3CC(CC(C3)C1)C2)c1ccc(Cl)c([N+](=O)[O-])c1	nt	nt	nt	nt	-4%
COc1cc(CNc2ccc(O)cc2)cc(Br)c1OCc1ccccc1	22µM*	1%	-15%	25µM*	i
Cc1cc(N2CCOCC2)nc2ccc(NC(=S)N3CCCCC3C)cc12 (stereo not given)	?	9%	6%	45µM*	-6%
CC(C)c1ccccc1NC(=O)CCc1nc2ccccc2s1	?	0%	-31%	20µM*	-32%
O=C(CNC(=O)c1ccncc1)Nc1ccc(F)c(F)c1	15%	-4%	3%	11%	-3%
CCOc1ccc(NS(=O)(=O)c2ccc(Cl)c(C(=O)Nc3ccc4oc(C)nc4c3)c2)cc1	nt	nt	nt	nt	-8%
COC(=O)CCC(=O)OC1(C)C(=O)C2=CN(CCN3CCOCC3)C(c3ccc(OC)cc3)=CC2=C(Br)C1=O (stereo not given)	5%	nt	nt	-44%[59 µM]	nt
COc1cc(/C=C/CN2CCN(Cc3ccc(C)o3)C(CCO)C2)ccc1O (stereo not given)	2%	-1%	?	79µM*	0%
Cc1nc2nc(SCC(=O)c3ccc4c(c3)OCO4)[nH]c2cc1Br	nt	nt	nt	nt	-11%
O=C(Cn1cnnn1)N[C@@H]1C(=O)N2C(C(=O)O)=C(CSc3nncs3)CS[C@H]12	nt	-3%	nt	nt	nt
O=[N+]([O-])c1nn(-c2cccc(Cl)c2)n(O)c1=NCc1cccnc1	-3%	3%	-29%	7.9µM*	-24%
O=[N+]([O-])c1cccc(CN2CCN(Cc3ccco3)CC2)c1	?	-2%	5%	7.9µM*	0%
Clc1ccc(-n2ncc3c(NCCCn4ccnc4)ncnc32)cc1	15%	1%	10%	25µM*	?
COc1ccc(CNC(=O)COc2ncnc3ccc(Br)cc23)cc1	nt	nt	nt	nt	-7%
CCCCCCC(=O)Nc1nc(C)c(-c2csc(Nc3ccc(Cl)cc3)n2)s1	-1%	-2%	-8%	?	nt
CCNC(=O)/C=C/c1cccc(Br)c1	15%	-2%	-11%	-19%[12.7 µM]	-5%[22.9 µM]
O=c1cc(CSc2nnnn2-c2ccccc2)[nH]n1-c1ccc(Cl)cc1	nt	nt	nt	nt	40µM*
CC(C)C(=O)N1CCN(Cc2coc(-c3ccc(Cl)cc3)n2)CC1	nt	nt	nt	nt	-10%
COc1ccc(OC)c(-c2csc(NC(=O)COC(=O)C3CCC3)n2)c1	nt	-2%	-6%	?	-6%
SMILES	Sfp PPTase inh	GRP78 ERSR act	VDR inh	G9a block	12-LOX inh
CC(=O)Nc1ccc(S(=O)(=O)NNc2cccc(C)c2)cc1	-88%	-2%	79µM*	1.1µM*	2µM*
CC(=O)Oc1c(/C=C(\C#N)C(N)=O)[nH]c2ccccc12	7%	-12%	-7%	11µM*	?
COc1ccc(-c2nc(CS(=O)(=O)CC(=O)NCc3ccc4c(c3)OCO4)c(C)o2)cc1	-4%	-3%	25%	nt	29%
O=C(O)c1cc(N=Cc2c(O)c3ccccc3oc2=O)ccc1O	?	-4%	-11%	50µM*	?
Cc1nc2nc(SCc3c(F)cccc3Cl)nn2c(C)c1Cc1ccccc1	nt	6%	-5%	14%[59 µM]	-18%
NC(=S)N/N=C1\CC(c2ccc3c(c2)OCCO3)Oc2ccc(F)cc21 (stereo not given)	8%	-5%	1%	7%	?
NC(=O)CN1CCCC(c2nc(-c3ccc4nc[nH]c4c3)no2)C1 (stereo not given)	nt	nt	nt	nt	15%
CCS(=O)(=O)c1ccc(Cc2ccc(S(=O)(=O)CC)cc2)cc1	nt	nt	nt	nt	8.9µM*
